Screens as filed in PubChem BioAssay.
This is a sample that favours compounds with a hit; in the whole collection about 3.5% have one here.
FBW7 activator – human FBW7 E3 ligase activation, primary screen | Q969H0 | AlphaScreen FBW7–phospho-cyclin E peptide binding, activator screen | normalized activity (activation), % at 26.1 µM | actives 0.13% (n = 650,000) | AID 1259310; in the data active = normalized activity above about 1.9%;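 also: purified mutant Fbw7 with reduced substrate affinity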
TEAD-YAP inh – TEAD-YAP interaction inhibition. HEK-TIYL cells, TEAD-Gal4/YAP UAS-luciferase luminescence. inhibition, % at 9.12 µM. actives 1.4% (n = 640,000). AID 1259422; in the data active = inhibition above about 32%;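 also: 0% = median of test compound wells and 100% = reference inhibitor wells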
MITF primary – blocks human microphthalmia-associated transcription factor; O75030; AlphaScreen MITF homodimerization, bead proximity signal; inhibition, % at 2.6 µM; actives 0.91% (n = 650,000); in the data active = inhibition above about 50%;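 also: 0% = vehicle wells with protein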
GPR151 ag – human GPR151 activation. Q8TDV0. PathHunter beta-arrestin GPR151 cells, luminescence. activation, % at 11.2 µM. actives 1% (n = 650,000). AID 1508602; in the data active = activation above about 4.9%;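 also: 0% = median of compound wells and 100% = cells with positive control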
Target sequence (Q8TDV0 whole entry, looked up): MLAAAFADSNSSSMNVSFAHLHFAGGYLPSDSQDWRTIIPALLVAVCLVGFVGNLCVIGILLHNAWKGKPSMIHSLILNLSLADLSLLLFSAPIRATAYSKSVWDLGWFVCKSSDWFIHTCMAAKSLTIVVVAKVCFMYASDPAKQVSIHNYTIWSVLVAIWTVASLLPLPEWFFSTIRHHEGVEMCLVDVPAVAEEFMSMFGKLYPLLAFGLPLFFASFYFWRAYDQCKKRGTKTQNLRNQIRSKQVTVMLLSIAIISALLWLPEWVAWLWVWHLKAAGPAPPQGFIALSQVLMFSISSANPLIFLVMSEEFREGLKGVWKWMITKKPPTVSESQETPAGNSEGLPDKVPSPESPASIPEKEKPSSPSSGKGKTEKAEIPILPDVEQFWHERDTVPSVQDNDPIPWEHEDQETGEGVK
MITF confirm – human MITF inhibition, confirmation | AlphaScreen MITF homodimerization, biotin/His-MITF beads | actives 16% (n = 4,700) | inhibition, % at 2.6 µM | shares compounds with MITF primary | AID 1259372;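 active = inhibition above a cutoff derived from the DMSO control wells, cut at about 28% in these data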;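 also: 0% = MITF dimer wells with DMSO only; inhibitors lower the bead chemiluminescence by keeping MITF from dimerizing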
AlphaScreen intf2 – optically interferes with AlphaScreen signal; inhibition, % at 2.6 µM; actives 7.6% (n = 4,700); LysRS AlphaScreen counterscreen, signal interference, triplicate; shares compounds with MITF primary;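 active = inhibition above a cutoff derived from the DMSO control wells, cut at about 30% in these data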
The depositor's hits bear a star.

What do the screens show for `CCOC(=O)C1(Cc2ccc(Cl)cc2)CCN(C(=O)c2cc(C)oc2C)CC1`?
FBW7 activator: 0; TEAD-YAP inh: 2; MITF primary: 2; GPR151 ag: 2

What do the screens show for `Cc1cccc2c(=O)nc3n(c12)CC(O)=C3c1nc2ccccc2[nH]1`?
FBW7 activator: 0; TEAD-YAP inh: -5; MITF primary: 2; GPR151 ag: 0

What do the screens show for `O=C(c1cccnc1)N1CCN(Cc2cccc(Br)c2)CC1`?
FBW7 activator: 0; TEAD-YAP inh: 1; MITF primary: 65*; GPR151 ag: 3; MITF confirm: 4; AlphaScreen intf2: 15

How did CCOc1ccc2nc(N=C(NC(=O)c3ccccc3)NC(=O)c3ccccc3)nc(C)c2c1 do in these assays?
FBW7 activator: 0; TEAD-YAP inh: -10; MITF primary: 71*; GPR151 ag: 0; MITF confirm: -2; AlphaScreen intf2: 11

Results for O=C(Cc1ccc([N+](=O)[O-])cc1)Nc1ccc2c(c1)oc1ccccc12 ?
FBW7 activator: 0; TEAD-YAP inh: 0; MITF primary: 14; GPR151 ag: 0

Results for Cc1cccc(-n2c(C)cc(C=C3C(=O)NC(=S)NC3=O)c2C)c1 ?
FBW7 activator: 0; TEAD-YAP inh: 12; MITF primary: -11; GPR151 ag: 0

What do the screens show for `Cc1ccc2[nH]c3nc4ccccc4nc3c2c1`?
FBW7 activator: 0; TEAD-YAP inh: -13; MITF primary: -12; GPR151 ag: -5

What do the screens show for `O=C(CC(=O)Nc1ccc2nc3n(c(=O)c2c1)CCCCC3)Nc1cccc(Cl)c1`?
FBW7 activator: 0; TEAD-YAP inh: 5; MITF primary: 6; GPR151 ag: -1

What do the screens show for `CCOC(=O)/C=C1\NC(c2ccccc2)=C(c2ccccc2)C1=O`?
FBW7 activator: 0; TEAD-YAP inh: -7; MITF primary: 56*; GPR151 ag: -1; MITF confirm: 8; AlphaScreen intf2: 17

Results for COc1ccccc1COCC(O)CNCCCN(C)C (centres undefined) ?
FBW7 activator: 0; TEAD-YAP inh: 5; MITF primary: 56*; GPR151 ag: 0; MITF confirm: -9; AlphaScreen intf2: -6

What do the screens show for `CCCN(CCC)CCNC(=O)c1c(C)[nH]c(C(=O)OCC)c1C`?
FBW7 activator: 1; TEAD-YAP inh: 8; MITF primary: 17; GPR151 ag: -1

How did COc1cccc(C(=O)N[C@H]2C[C@H]3C(=O)N[C@H](C)C(=O)N3C2)c1 do in these assays?
FBW7 activator: 0; TEAD-YAP inh: -5; MITF primary: 66*; GPR151 ag: -1; MITF confirm: -2; AlphaScreen intf2: -7

What do the screens show for `COc1ccc(Cl)cc1NC(=O)CN1CCN(C)CC1`?
FBW7 activator: 0; TEAD-YAP inh: 5; MITF primary: 12; GPR151 ag: 0

What do the screens show for `O=C(Nc1cc(-c2ccccc2Oc2ccc(F)cc2)ccn1)C1CCOC1` (centres undefined)?
FBW7 activator: 1; TEAD-YAP inh: 26; MITF primary: 22; GPR151 ag: 3

Results for Brc1ccc(-c2cn(-c3ccccc3)c3[n+]2CCCS3)cc1 ?
FBW7 activator: 0; TEAD-YAP inh: -12; MITF primary: 3; GPR151 ag: -1

What do the screens show for `O=C(/C=C/c1ccco1)/C=C/c1ccco1`?
FBW7 activator: 0; TEAD-YAP inh: 9; MITF primary: 68*; GPR151 ag: 1; MITF confirm: 77*; AlphaScreen intf2: 97*

How did Cc1ccc(C(=O)/C=C/c2ccc(-c3cccc(C(F)(F)F)c3)o2)cc1 do in these assays?
FBW7 activator: 0; TEAD-YAP inh: 6; MITF primary: -1; GPR151 ag: 2

How did COc1ccc(/C=C(\NC(=O)c2ccc(C)cc2)C(=O)Nc2ccc(C(C)=O)cc2)cc1 do in these assays?
FBW7 activator: 0; TEAD-YAP inh: 11; MITF primary: 10; GPR151 ag: -1

What do the screens show for `CCOc1ccc(Cl)cc1CNCc1ccccn1`?
FBW7 activator: 0; TEAD-YAP inh: -6; MITF primary: 26; GPR151 ag: -2

How did Cc1nc(NC(=O)CSc2nnc(N)s2)c(Cl)cc1Cl do in these assays?
FBW7 activator: 0; TEAD-YAP inh: 3; MITF primary: 8; GPR151 ag: 1

What do the screens show for `Cc1cccc(CN2CCN(Cc3ccccc3C(F)(F)F)CC2)c1`?
FBW7 activator: 0; TEAD-YAP inh: 4; MITF primary: 76*; GPR151 ag: -1; MITF confirm: 1; AlphaScreen intf2: 3

How did CCOc1cccc(C2Nc3ccccc3NC3=C2C(=O)CC(c2ccc(OC)c(OC)c2)C3)c1 (centres undefined) do in these assays?
FBW7 activator: 0; TEAD-YAP inh: 12; MITF primary: -10; GPR151 ag: 0

How did C=CCc1cccc(Cl)c1OCCCN1CCNCC1 do in these assays?
FBW7 activator: 0; TEAD-YAP inh: -5; MITF primary: 53*; GPR151 ag: 0; MITF confirm: 6; AlphaScreen intf2: 7

Results for CCOC(=O)c1c(NC(=O)CSc2nnc(C)s2)sc2c1CCC2 ?
FBW7 activator: 0; TEAD-YAP inh: 4; MITF primary: 54*; GPR151 ag: -1; MITF confirm: -7; AlphaScreen intf2: 20

How did c1ccc(CN2CCN(C3CCCCC3)CC2)nc1 do in these assays?
FBW7 activator: 1; TEAD-YAP inh: 5; MITF primary: 60*; GPR151 ag: -2; MITF confirm: 12; AlphaScreen intf2: 10

What do the screens show for `NNc1nc(NN)nc(Nc2ccccc2)n1`?
FBW7 activator: -2; TEAD-YAP inh: 3; MITF primary: 65*; GPR151 ag: -2; MITF confirm: 97*; AlphaScreen intf2: 100*

Results for CC(C)N(C(=O)COC(=O)CSc1cccc[n+]1[O-])C(C)C ?
FBW7 activator: 0; TEAD-YAP inh: 1; MITF primary: -12; GPR151 ag: 1

What do the screens show for `Cc1cc(=O)[nH]c(N/N=C/c2c3ccccc3cc3ccccc23)n1`?
FBW7 activator: 0; TEAD-YAP inh: -1; MITF primary: 51*; GPR151 ag: -2; MITF confirm: 24; AlphaScreen intf2: -4

What do the screens show for `OC(CNCCN1CCOCC1)COc1ccccc1` (centres undefined)?
FBW7 activator: 0; TEAD-YAP inh: -6; MITF primary: 75*; GPR151 ag: 1; MITF confirm: 4; AlphaScreen intf2: 2

What do the screens show for `O=C(COC(=O)c1ccco1)c1ccc2ccccc2c1`?
FBW7 activator: 0; TEAD-YAP inh: -1; MITF primary: 92*; GPR151 ag: 3; MITF confirm: 9; AlphaScreen intf2: 8

What do the screens show for `C=CCc1cccc(C)c1OCCCN1CCN(C)CC1`?
FBW7 activator: 0; TEAD-YAP inh: 0; MITF primary: 43; GPR151 ag: -2

How did Cc1ccc(/C=N/NC(=O)c2cc(-c3ccccc3)n[nH]2)cc1 do in these assays?
FBW7 activator: 0; TEAD-YAP inh: -8; MITF primary: -5; GPR151 ag: 1
